Results from PubChem BioAssay AID2685 (National Center for Advancing Translational Sciences (NCATS), 2010).
Out of some 320,000 compounds screened, about 2,100 (0.66%) were called active. About 53% were inconclusive and are not listed. The call rests on the fitted dose curve; in most records, active means well fitted inhibition curve with a large enough effect in the signal ratio, with a control signal flat (not every such curve was filed as active); inconclusive means small, poorly fitted or top-dose-only effect, or effect the other way, or a change in a side signal; inactive means flat fitted curve, though single readings scatter; the % refers to the signal ratio. The full list was thinned out, with actives kept by preference.

assay: qHTS Assay for Lipid Storage Modulators in Drosophila S3 Cells; conditions: BODIPY lipid droplet fluorescence, 18-24 h, cells fed with added oleic acid; cell number change: measured here: cell count max response; series mostly up to 46.1 µM; lipid storage change, negative = inhibition: at the top concentration;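 on cell number change: cells counted by Cell Tracker Red CMTPX staining in the red channel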; on lipid storage change, negative = inhibition: on the % scale 0 is the no-effect control and ±100 the full control effect
Procedure, shortened: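 Laser-scanning cytometry quantifies lipid droplet accumulation (500–530 nm total intensity; droplet/cell object ratio) in oleic acid-fed (400 uM added) Drosophila S3 cells treated with a concentration series. 20 uM Triacsin C defined 100% inhibition.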
Potency means the concentration at half of the fitted maximal effect.

SMILES	lipid storage change, negative = inhibition	cell number change	Potency	outcome
CCn1cc(C2CC(=O)NC2=O)c2ccccc21 (stereo not drawn)	–	–	–	inactive
O=C1CSC(c2cccnc2)N1c1ccc(Cl)cc1 (stereo not drawn)	-4.47% (inactive)	-17.2%	–	–
Cc1ccccc1C(=O)Nc1ccnn1C1CCN(Cc2c(C)n(C)c3ccccc23)CC1	-18.4% (inactive)	1.16%	–	–
O=C(O)c1ccc(OCCn2ccnc2)cc1	-12.6% (inactive)	11.3%	–	–
O=C(NCCN1C(=O)S/C(=C\c2cccnc2)C1=O)c1ccc([N+](=O)[O-])s1	-4.61% (inactive)	0.268%	–	–
COc1ccc(N2CCN(C(=O)COC(=O)c3ccco3)CC2)cc1	-1.86% (inactive)	6.24%	–	–
COc1cccc(CNC(=O)CCC(=O)N2Cc3cccc(OC)c3Oc3ncccc32)c1OC	-20.7% (inactive)	–	–	–
COc1ccc(C2CC(=O)C3=C(C2)Nc2ccccc2N(C(=O)CCC(=O)O)C3c2ccc(F)cc2)cc1OC (stereo not drawn)	-11.3% (inactive)	-2.28%	–	–
O=C(C1CCC1)N1CCN(c2ccc(C(F)(F)F)cc2[N+](=O)[O-])CC1	–	4.32%	0.58 µM (active)	–
COc1ccc(S(=O)(=O)N2CCOCC2)cc1NC(=O)CSc1nnc2c(n1)[nH]c1ccccc12	–	-0.0197%	–	inactive
Cc1cc(S(=O)(=O)NCc2cccnc2)ccc1-n1cnnn1	–	2.93%	–	inactive
CCOc1ccc(NS(=O)(=O)c2cc(C(=O)N3CC(C)OC(C)C3)ccc2C)cc1 (stereo not drawn)	–	–	–	inactive
CN(C)S(=O)(=O)c1ccc(C(=O)NCCOc2ccc(F)cc2)cc1	–	5.77%	18.4 µM (active)	–
CCCNC(=O)c1ccc2c(c1)S(=O)(=O)c1ccccc1C2=O	–	6.31%	–	inactive
Cc1ccc(C(=O)NC2CCCCC2)cc1	19.6% (inactive)	-6.85%	–	–
O=C1CN(C(=O)COC(=O)Cc2ccsc2)c2ccccc2N1	3.29% (inactive)	4.09%	–	–
Cc1ccc(S(=O)(=O)N2CCc3ccccc3C2CN2C(=O)c3ccccc3C2=O)cc1 (stereo not drawn)	–	–	–	inactive
O=C(c1ccccn1)N(CC1CCCO1)C1(C(=O)NC2CCCCC2)CCCCC1 (stereo not drawn)	8.55% (inactive)	-0.121%	–	–
O=C(Cn1c(=O)c2cccn2c2ccccc21)NCCc1ccc(Cl)cc1	–	23.3%	–	inactive
CCOC(=O)CN(C(=O)CSc1nnc(-c2ccncc2)n1CCCOC)c1ccccc1	–	-3.7%	–	inactive
Cn1cc(Br)c(NS(=O)(=O)c2ccc(Cl)s2)n1	-10.7% (inactive)	7.84%	–	–
Cc1nn2c(=O)cc(COC(=O)c3ccc(NC(=O)C(C)(C)C)cc3)nc2s1	–	7.59%	3.66 µM (active)	–
COc1ccc(NC(=O)c2nc(SC)ncc2Cl)cc1	20% (inactive)	–	–	–
COc1ccc(-c2nc(C(=O)NCC3CCCO3)cc3c2[nH]c2ccccc23)cc1 (stereo not drawn)	-81.9% (inactive)	-11.3%	–	–
Cc1noc(C)c1COc1ccc(C(=O)NCC2CCCO2)cc1 (stereo not drawn)	-9.48% (inactive)	-13.5%	–	–

SMILES	lipid storage change, negative = inhibition	cell number change	Potency	outcome
COc1cccc(NC(=O)Cn2c3ccccc3c3nc4n(c(=O)c32)CCCS4)c1	-0.494% (inactive)	–	–	–
O=C(COC(=O)CCN=C1NS(=O)(=O)c2ccccc21)NNC(=O)c1ccccc1	-1.99% [at 0.0737 µM] (inactive)	-17.2%	–	–
CCN(CC)CC(=O)N1CCCC(N2CCN(c3cccc(C(F)(F)F)c3)CC2)C1 (stereo not drawn)	12.5% (inactive)	21%	–	–
CC(C)Oc1cccc(C(=O)C2CCCN(C(=O)c3ccsc3)C2)c1 (stereo not drawn)	–	-18.6%	18.4 µM (active)	–
COc1ccc(-c2cc(C(=O)N3CCN(c4ccccc4F)CC3)c3ccccc3n2)c(OC)c1	–	-25.7%	3.26 µM (active)	–
O=C(CSc1ncccn1)Nn1cnnc1	–	-0.567%	7.31 µM (active)	–
COc1ccc(C(C)NC(=O)c2ccc([N+](=O)[O-])cc2)cc1OC (stereo not drawn)	3% (inactive)	5.72%	–	–
O=C(CN1C(=O)S/C(=C\c2ccccc2F)C1=O)NC1CCS(=O)(=O)C1 (stereo not drawn)	-4.85% (inactive)	-4.18%	–	–
CCN1C(=O)N(c2ccc(C(C)=O)cc2)S(=O)(=O)c2ccccc21	20.2% (inactive)	7.75%	–	–
Cc1cccc(C(=O)NCc2nnc(SCC(=O)Nc3nncs3)n2C)c1	23.4% (inactive)	-2.14%	–	–
CCc1ccc(CNC(=O)C2Cc3cc(S(=O)(=O)N4CCCC4)ccc3N2C(C)=O)cc1 (stereo not drawn)	–	-14.2%	11.6 µM (active)	–
CCOc1ccc(N=NC2C(=O)N(C(N)=S)N=C2C)cc1 (stereo not drawn)	–	-27.4%	2.31 µM (active)	–
O=C(/C=C/c1cccc([N+](=O)[O-])c1)c1cccs1	–	-11.1%	23.1 µM (active)	–
CC(C)(C)c1ccc(C(=O)NCc2ccccc2)cc1	-22.5% (inactive)	-10.5%	–	–
CSc1nc(=S)n(-c2ccccc2)c(C)c1C(C)=O	-5.3% (inactive)	-14.2%	–	–
CS(=O)(=O)c1ccc2nc(NC(=O)Nc3cccc(Cl)c3)sc2c1	–	10.2%	16.4 µM (active)	–
CC(C)(C)c1cc(C(=O)NNc2ccc(OC(F)(F)F)cc2)n(Cc2ccccc2)n1	4.79% (inactive)	8.19%	–	–
Cc1cccn2c(=O)c3cc(C(N)=S)c(=N)n(CCCN4CCOCC4)c3nc12	–	–	–	inactive
CC(C)n1c(N)c(C#N)c2ccc([N+](=O)[O-])cc2c1=O	-3.14% (inactive)	17.3%	–	–
Cc1ccccc1NS(=O)(=O)c1ccc(C(=O)N2CCN(S(=O)(=O)c3ccccc3)CC2)cc1	–	-28%	3.26 µM (active)	–
Cc1ccc(NC(=O)CNC(=O)c2ccc(Br)o2)nc1	-5.59% (inactive)	–	–	–
O=C1OCc2ccc(NC(=O)c3ccccc3C(=O)O)cc21	-11.6% (inactive)	2.9%	–	–
CCCN(CC(=O)Nc1ccccc1C)C(=O)c1ccc(COc2ccccc2)cc1	–	–	–	inactive
COc1cccc(NC(=O)COC(=O)CCS(=O)(=O)c2ccc(C)cc2)c1	9.39% (inactive)	–	–	–
